Assay results taken from PubChem BioAssay (EPA / NIEHS).
Values joined by “and” are separate entries in the source; they are usually repeats but may differ in a detail not shown here. Equal entries are not always repeated. Results filed as inconclusive are left out. More than one record can exist for a structure, and the calls need not agree. Active and inactive are the calls of the source. How the source made its calls, unless noted: active means hit-call score of the fitted dose curve at least 0.9, where 1 is the maximum; inconclusive means response in the unintended direction; inactive means score below 0.9.

Experiments:
[1] = ATG_TAL_CIS: Attagene CIS-FACTORIAL HepG2 Assay for human TAL Basal Promoter (AID 2282966; active means hit-call score of the fitted dose curve at least 0.9, where 1 is the maximum; inactive means score below 0.9;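 further: background control endpoint measuring basal TAL promoter reporter mRNA not a specific factor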); details: HepG2 Attagene cis-factorial TAL promoter reporter; actives raise or lower the signal
In short: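 Fluorescence of labelled reporter cDNA fragments, resolved by capillary electrophoresis, gave the readout. Human HepG2 liver cells carried transiently transfected cis-element reporter units and were treated for 24 hours; activity was fitted bidirectionally against DMSO.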

[2] = ATG_TGFb_CIS: Attagene CIS-FACTORIAL HepG2 Assay for human Transforming Growth Factor (TGF) (AID 2282967; active means hit-call score of the fitted dose curve at least 0.9, where 1 is the maximum; inactive means score below 0.9); details: HepG2 Attagene CIS TGFb reporter, mRNA transcription; actives raise or lower the signal
In short: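 Transient MRTU transfection of HepG2 (FuGene 6). Dose 24 h. TriZol RNA, oligo(dT) RT, PCR, 6-FAM primer extension, HpaI cut, CE. Bidirectional fit, DMSO = baseline.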

[3] = ATG_VDRE_CIS: Attagene CIS-FACTORIAL HepG2 Assay for human Vitamin D Receptor Element (VDRE) (AID 2282968; active means hit-call score of the fitted dose curve at least 0.9, where 1 is the maximum; inactive means score below 0.9); details: HepG2 VDRE cis-reporter transcription, actives raise or lower the signal
In short: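 HepG2 cells transiently transfected with cis-element reporter units, dosed 24 h; reporter mRNA measured by RT-PCR, 6-FAM labeling, HpaI digestion and capillary electrophoresis. Activity fitted bidirectionally against DMSO baseline.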

[4] = molecular target: Nuclear receptor subfamily 1 group I member 3 (Homo sapiens) (UniProt Q14994); assay: ATG_CAR_TRANS: Attagene TRANS-FACTORIAL HepG2 Assay for human Constitutive Androstane Receptor (CAR) (AID 2282969); details: HepG2 Attagene TRANS-FACTORIAL CAR reporter;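 further: activators raise reporter mRNA above DMSO so AC50 marks induction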
In short: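 HepG2 cells transiently transfected with multiplexed GAL4-UAS reporter units expressing chimeric NR-Gal4 proteins; compound exposure 24 h. Reporter mRNA measured by RT-PCR, 6-FAM labelling, HpaI digestion and capillary electrophoresis; gain-of-signal fitted against DMSO baseline.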

[5] = molecular target: Estrogen receptor (Homo sapiens) (UniProt P03372); assay: ATG_ERa_TRANS: Attagene TRANS-FACTORIAL HepG2 Assay for human Estrogen Receptor alpha (ERa) (AID 2282970); details: HepG2 Attagene TRANS ERa GAL4 reporter, mRNA
In short: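 Human liver HepG2, transient transfection of multiple GAL4-UAS reporter units; TRANS format (exogenous NR-Gal4 chimera). 24 h dosing. Readout: reporter mRNA, RT-PCR, 6-FAM primer extension, HpaI digest, capillary electrophoresis. Positive direction vs DMSO.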

[6] = molecular target: Steroid hormone receptor ERR1 (Homo sapiens) (UniProt P11474); assay: ATG_ERRa_TRANS: Attagene TRANS-FACTORIAL HepG2 Assay for human Estrogen-Related Receptor alpha (ERRa) (AID 2282971); details: HepG2 Attagene TRANS reporter, ERRa transactivation
In short: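 Reporter transcript induction was quantified by RT-PCR and capillary electrophoresis of FAM-labelled, HpaI-cut products after 24 h treatment of HepG2 cells carrying transiently transfected GAL4-UAS reporter units and an exogenous ERRa-Gal4 fusion; activity scored as increase over DMSO.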

[7] = molecular target: X-box-binding protein 1 (Homo sapiens) (UniProt P17861); assay: ATG_Xbp1_CIS: Attagene CIS-FACTORIAL HepG2 Assay for human X-box Binding Protein 1 (XBP1) (AID 2282972; active means hit-call score of the fitted dose curve at least 0.9, where 1 is the maximum; inactive means score below 0.9); details: HepG2 XBP1 cis-element reporter, Attagene multiplex; actives raise or lower the signal
In short: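 Fluorescence-labelled cDNA fragments from reporter transcripts, separated by capillary electrophoresis, give the signal. Source: HepG2 cells transfected with promoter-driven reporter units, harvested 24 h post-dose. DMSO served as reference for bidirectional curve fitting.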

[8] = molecular target: Androgen receptor (Homo sapiens) (UniProt P10275); assay: ATG_AR_TRANS: Attagene TRANS-FACTORIAL HepG2 Assay for human Androgen Receptor (AR) (AID 2282973); details: HepG2 Attagene TRANS-FACTORIAL AR reporter transcription
In short: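 Steps: transfect HepG2 with multiple GAL4-UAS reporter transcription units (TRANS format, exogenous NR-Gal4 protein); dose 24 h; isolate RNA, reverse-transcribe, PCR-amplify, FAM-label, HpaI-digest; resolve by capillary electrophoresis. Positive direction vs DMSO.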

[9] = ATG_M_19_TRANS: Attagene TRANS-FACTORIAL HepG2 Assay for M19 Transcription Factor (Internal Marker) (AID 2282974); details: HepG2 Attagene TRANS-FACTORIAL M19 internal marker reporter
In short: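 Using RT-PCR and capillary electrophoresis, reporter mRNA from transiently transfected human HepG2 cells was quantified following 24 h exposure; activity was fitted in the positive direction against DMSO.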

[10] = ATG_GAL4_TRANS: Attagene TRANS-FACTORIAL HepG2 Assay for GAL4 (Internal Marker) (AID 2282976); details: HepG2 Attagene TRANS GAL4 internal marker reporter
In short: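 First, HepG2 cells were transfected with reporter units under GAL4-UAS control. Next, they were treated with chemical for 24 h. Finally, RNA was reverse-transcribed, PCR-amplified, FAM-labelled and resolved by capillary electrophoresis, with induction scored against DMSO.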

[11] = molecular target: Oxysterols receptor LXR-beta (Homo sapiens) (UniProt P55055); assay: ATG_LXRb_TRANS: Attagene TRANS-FACTORIAL HepG2 Assay for human Liver X Receptor beta (LXRb) (AID 2282981); details: HepG2 Attagene TRANS GAL4-LXRb reporter, mRNA
In short: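 HepG2 cells transiently transfected with multiple reporter transcription units carrying chimeric NR-Gal4 proteins acting on GAL4-UAS reporters; compound exposure 24 h. Reporter mRNA quantified by RT-PCR, 6-FAM labelling, HpaI digestion and capillary electrophoresis; gain of signal versus DMSO.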

[12] = molecular target: Hepatocyte nuclear factor 4-alpha (Homo sapiens) (UniProt P41235); assay: ATG_HNF4a_TRANS: Attagene TRANS-FACTORIAL HepG2 Assay for human Hepatocyte Nuclear Factor 4 alpha (HNF4a) (AID 2282982); details: HepG2 HNF4a transactivation reporter, mRNA readout
In short: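 HepG2 cells transiently transfected with multiplexed GAL4-UAS reporter units responsive to chimeric NR-GAL4 proteins; compound exposure 24 h. Reporter mRNA quantified by RT-PCR, 6-FAM labelling, HpaI digestion and capillary electrophoresis; gain of signal versus DMSO baseline.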

[13] = ATG_M_06_TRANS: Attagene TRANS-FACTORIAL HepG2 Assay for M06 Transcription Factor (Internal Marker) (AID 2282983); details: HepG2 Attagene TRANS M06 internal marker reporter;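 further: reporter transcript level by RT-PCR then capillary electrophoresis fluorescence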
In short: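 Transfect HepG2 with MRTUs → dose compounds 24 h → isolate RNA, oligo(dT) RT → PCR with reporter primers → 6-FAM primer extension → HpaI digest → CE fragment analysis. Positive direction vs DMSO.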

[14] = ATG_M_32_TRANS: Attagene TRANS-FACTORIAL HepG2 Assay for M32 Transcription Factor (Internal Marker) (AID 2282984); details: HepG2 Attagene TRANS M32 internal marker reporter;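 further: transcript level of a background control reporter unit measured by RT-PCR and capillary electrophoresis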
In short: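 HepG2 cells transiently transfected with multiple GAL4-UAS reporter transcription units, dosed for 24 hours; reporter mRNA quantified by RT-PCR, 6-FAM primer extension, HpaI digestion and capillary electrophoresis. Gain-of-signal fitted versus DMSO baseline; internal background-control marker.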

[15] = molecular target: Nuclear receptor subfamily 4 group A member 2 (Homo sapiens) (UniProt P43354); assay: ATG_NURR1_TRANS: Attagene TRANS-FACTORIAL HepG2 Assay for human Nuclear Receptor Related Protein 1 (NURR1) (AID 2282985); details: HepG2 Attagene TRANS reporter, mRNA readout
In short: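 HepG2 cells transiently transfected with GAL4-UAS reporter units and chimeric NR-Gal4 constructs; chemical exposure 24 h. Reporter mRNA quantified by RT-PCR, fluorescent labelling and capillary electrophoresis; gain of signal fitted relative to DMSO baseline.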

[16] = molecular target: Transcriptional activator Myb (Homo sapiens) (UniProt P10242); assay: ATG_Myb_CIS: Attagene CIS-FACTORIAL HepG2 Assay for human Myeloblastosis (Myb) Proto-Oncogene Transcription Factor (AID 2282986; active means hit-call score of the fitted dose curve at least 0.9, where 1 is the maximum; inactive means score below 0.9); details: HepG2 Attagene CIS-FACTORIAL Myb reporter transcription; actives raise or lower the signal
In short: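 In this HepG2 transient-transfection format, cis-regulated reporter mRNA is quantified 24 h post-dosing by RT-PCR with capillary electrophoresis, fitted bidirectionally to DMSO baseline.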

[17] = molecular target: Glucocorticoid receptor (Homo sapiens) (UniProt P04150); assay: ATG_GR_TRANS: Attagene TRANS-FACTORIAL HepG2 Assay for human Glucocorticoid Receptor (GR) (AID 2282978); details: HepG2 Attagene TRANS GR reporter, mRNA transcription;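 further: activators score as hits since higher reporter transcript over DMSO is fitted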
In short: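 Exogenous NR-GAL4 fusion activity was assessed through induced GAL4-UAS reporter transcripts in transfected human HepG2 cells, quantified after 24 h by RT-PCR and fluorescent capillary electrophoresis with DMSO as baseline.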

[18] = molecular target: Estrogen-related receptor gamma (Homo sapiens) (UniProt P62508); assay: ATG_ERRg_TRANS: Attagene TRANS-FACTORIAL HepG2 Assay for human Estrogen-Related Receptor gamma (ERRg) (AID 2282977); details: HepG2 Attagene TRANS reporter, ERRg transactivation;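 further: hits increase reporter signal over DMSO so potencies reflect activators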
In short: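 Transient HepG2 transfectants, 24 h compound exposure, GAL4-UAS reporter mRNA by RT-PCR/6-FAM labelling/capillary electrophoresis; positive direction vs DMSO.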

[19] = molecular target: Bile acid receptor (Homo sapiens) (UniProt Q96RI1); assay: ATG_FXR_TRANS: Attagene TRANS-FACTORIAL HepG2 Assay for Farnesoid X Receptor (FXR) (AID 2282979); details: HepG2 Attagene TRANS FXR-GAL4 reporter transcription;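 further: hits raise reporter mRNA above DMSO so AC50 marks FXR activation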
In short: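 Transient transfection of HepG2 with multiplexed GAL4-UAS reporter units; exogenous FXR-GAL4 chimera. Dose 24 h → TriZol RNA → oligo(dT) RT → PCR, 6-FAM primer extension, HpaI cut → CE. Gain vs DMSO.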

Measured: AC50

Sequence of Oxysterols receptor LXR-beta (Homo sapiens) (P55055 whole entry, looked up, the tested form may be a part): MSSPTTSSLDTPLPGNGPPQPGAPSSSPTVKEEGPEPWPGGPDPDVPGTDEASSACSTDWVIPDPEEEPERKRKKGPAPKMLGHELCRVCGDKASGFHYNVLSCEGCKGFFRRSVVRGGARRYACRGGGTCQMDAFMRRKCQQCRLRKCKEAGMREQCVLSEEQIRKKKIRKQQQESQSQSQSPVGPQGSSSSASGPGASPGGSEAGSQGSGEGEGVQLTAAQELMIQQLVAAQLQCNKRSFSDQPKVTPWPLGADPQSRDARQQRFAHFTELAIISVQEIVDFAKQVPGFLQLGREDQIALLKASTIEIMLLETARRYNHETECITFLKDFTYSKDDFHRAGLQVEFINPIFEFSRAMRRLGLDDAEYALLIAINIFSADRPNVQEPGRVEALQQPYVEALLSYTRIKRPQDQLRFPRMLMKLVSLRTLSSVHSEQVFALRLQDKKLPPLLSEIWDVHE
Sequence of Glucocorticoid receptor (Homo sapiens) (P04150 whole entry, looked up, the tested form may be a part): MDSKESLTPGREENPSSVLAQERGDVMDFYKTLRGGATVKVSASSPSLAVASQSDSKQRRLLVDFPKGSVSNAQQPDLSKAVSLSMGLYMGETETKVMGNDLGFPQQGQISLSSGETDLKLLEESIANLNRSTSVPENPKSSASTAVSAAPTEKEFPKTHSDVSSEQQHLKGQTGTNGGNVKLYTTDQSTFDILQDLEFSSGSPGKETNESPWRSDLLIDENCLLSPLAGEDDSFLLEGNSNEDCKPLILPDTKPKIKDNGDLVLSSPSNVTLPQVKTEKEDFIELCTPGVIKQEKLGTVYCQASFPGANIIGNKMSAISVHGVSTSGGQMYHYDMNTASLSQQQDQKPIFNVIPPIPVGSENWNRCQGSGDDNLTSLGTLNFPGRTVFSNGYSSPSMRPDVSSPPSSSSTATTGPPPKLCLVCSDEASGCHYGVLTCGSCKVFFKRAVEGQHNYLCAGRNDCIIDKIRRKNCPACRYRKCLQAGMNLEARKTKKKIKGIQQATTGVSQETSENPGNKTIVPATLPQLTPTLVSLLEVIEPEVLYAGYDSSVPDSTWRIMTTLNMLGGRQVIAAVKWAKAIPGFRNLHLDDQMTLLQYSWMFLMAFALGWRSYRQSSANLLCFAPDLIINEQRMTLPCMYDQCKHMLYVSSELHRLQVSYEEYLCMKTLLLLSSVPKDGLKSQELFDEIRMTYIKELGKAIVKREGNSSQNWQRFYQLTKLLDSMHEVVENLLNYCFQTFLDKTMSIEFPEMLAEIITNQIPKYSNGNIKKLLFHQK
Sequence of Estrogen receptor (Homo sapiens) (P03372 whole entry, looked up, the tested form may be a part): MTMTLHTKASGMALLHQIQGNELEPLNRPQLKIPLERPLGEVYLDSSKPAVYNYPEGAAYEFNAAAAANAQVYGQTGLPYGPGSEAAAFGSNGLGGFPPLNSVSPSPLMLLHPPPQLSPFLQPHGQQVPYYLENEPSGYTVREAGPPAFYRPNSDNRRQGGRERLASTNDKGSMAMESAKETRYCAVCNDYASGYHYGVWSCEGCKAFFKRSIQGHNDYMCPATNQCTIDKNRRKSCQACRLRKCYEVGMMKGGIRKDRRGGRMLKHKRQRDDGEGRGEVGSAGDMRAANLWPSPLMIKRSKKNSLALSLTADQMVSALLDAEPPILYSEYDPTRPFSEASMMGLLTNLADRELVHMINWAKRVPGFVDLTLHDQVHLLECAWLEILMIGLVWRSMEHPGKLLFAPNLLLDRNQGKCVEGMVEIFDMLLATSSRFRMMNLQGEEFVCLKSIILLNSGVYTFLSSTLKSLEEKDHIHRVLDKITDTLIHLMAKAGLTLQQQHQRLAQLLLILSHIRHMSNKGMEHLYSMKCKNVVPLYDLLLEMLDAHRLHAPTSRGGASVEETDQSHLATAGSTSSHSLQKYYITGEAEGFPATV
Sequence of Bile acid receptor (Homo sapiens) (Q96RI1 whole entry, looked up, the tested form may be a part): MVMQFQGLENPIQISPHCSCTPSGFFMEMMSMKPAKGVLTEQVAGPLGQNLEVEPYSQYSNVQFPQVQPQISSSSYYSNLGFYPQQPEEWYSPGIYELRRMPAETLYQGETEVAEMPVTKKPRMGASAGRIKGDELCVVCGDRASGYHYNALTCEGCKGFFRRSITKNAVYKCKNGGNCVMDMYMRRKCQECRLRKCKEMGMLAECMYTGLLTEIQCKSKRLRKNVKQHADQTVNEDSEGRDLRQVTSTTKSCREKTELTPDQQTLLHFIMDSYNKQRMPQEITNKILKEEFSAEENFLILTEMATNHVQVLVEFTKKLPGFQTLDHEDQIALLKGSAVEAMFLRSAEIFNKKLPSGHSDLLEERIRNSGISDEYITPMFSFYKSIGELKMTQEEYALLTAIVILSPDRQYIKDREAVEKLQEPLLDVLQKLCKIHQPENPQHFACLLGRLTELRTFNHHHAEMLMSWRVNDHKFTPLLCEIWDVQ
Sequence of Nuclear receptor subfamily 1 group I member 3 (Homo sapiens) (Q14994 whole entry, looked up, the tested form may be a part): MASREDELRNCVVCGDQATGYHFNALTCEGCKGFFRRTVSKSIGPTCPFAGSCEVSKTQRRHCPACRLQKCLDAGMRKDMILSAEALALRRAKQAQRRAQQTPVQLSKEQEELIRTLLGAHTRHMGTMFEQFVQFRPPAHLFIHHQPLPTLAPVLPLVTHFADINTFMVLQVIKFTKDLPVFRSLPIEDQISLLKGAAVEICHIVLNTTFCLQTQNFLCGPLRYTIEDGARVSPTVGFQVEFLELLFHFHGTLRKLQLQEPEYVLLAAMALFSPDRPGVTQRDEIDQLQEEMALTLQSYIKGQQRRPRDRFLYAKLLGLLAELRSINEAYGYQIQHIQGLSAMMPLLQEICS
Sequence of Transcriptional activator Myb (Homo sapiens) (P10242 whole entry, looked up): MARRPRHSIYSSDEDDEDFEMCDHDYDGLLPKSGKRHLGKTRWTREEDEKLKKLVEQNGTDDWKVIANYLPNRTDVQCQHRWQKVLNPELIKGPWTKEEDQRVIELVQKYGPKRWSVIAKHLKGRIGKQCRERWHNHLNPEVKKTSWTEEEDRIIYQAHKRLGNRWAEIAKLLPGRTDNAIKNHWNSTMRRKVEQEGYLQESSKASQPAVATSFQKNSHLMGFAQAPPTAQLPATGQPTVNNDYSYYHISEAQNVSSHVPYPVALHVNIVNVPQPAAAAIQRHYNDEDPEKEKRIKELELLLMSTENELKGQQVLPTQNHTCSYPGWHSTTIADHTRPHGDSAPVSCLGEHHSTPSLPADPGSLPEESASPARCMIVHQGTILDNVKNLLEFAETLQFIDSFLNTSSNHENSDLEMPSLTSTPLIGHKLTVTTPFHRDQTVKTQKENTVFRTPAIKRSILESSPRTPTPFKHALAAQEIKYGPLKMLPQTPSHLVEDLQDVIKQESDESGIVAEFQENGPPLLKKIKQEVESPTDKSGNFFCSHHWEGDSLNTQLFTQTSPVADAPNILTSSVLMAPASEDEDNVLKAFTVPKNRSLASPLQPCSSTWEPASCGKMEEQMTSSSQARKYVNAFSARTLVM
Sequence of X-box-binding protein 1 (Homo sapiens) (P17861 whole entry, looked up, the tested form may be a part): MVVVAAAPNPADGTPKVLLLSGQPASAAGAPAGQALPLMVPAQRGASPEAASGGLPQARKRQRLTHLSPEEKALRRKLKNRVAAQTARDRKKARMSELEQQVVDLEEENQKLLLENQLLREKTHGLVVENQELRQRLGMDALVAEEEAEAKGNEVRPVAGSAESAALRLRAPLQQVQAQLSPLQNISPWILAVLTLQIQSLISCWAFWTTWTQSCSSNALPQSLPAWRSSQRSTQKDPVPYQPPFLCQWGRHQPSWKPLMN
Sequence of Androgen receptor (Homo sapiens) (P10275 whole entry, looked up, the tested form may be a part): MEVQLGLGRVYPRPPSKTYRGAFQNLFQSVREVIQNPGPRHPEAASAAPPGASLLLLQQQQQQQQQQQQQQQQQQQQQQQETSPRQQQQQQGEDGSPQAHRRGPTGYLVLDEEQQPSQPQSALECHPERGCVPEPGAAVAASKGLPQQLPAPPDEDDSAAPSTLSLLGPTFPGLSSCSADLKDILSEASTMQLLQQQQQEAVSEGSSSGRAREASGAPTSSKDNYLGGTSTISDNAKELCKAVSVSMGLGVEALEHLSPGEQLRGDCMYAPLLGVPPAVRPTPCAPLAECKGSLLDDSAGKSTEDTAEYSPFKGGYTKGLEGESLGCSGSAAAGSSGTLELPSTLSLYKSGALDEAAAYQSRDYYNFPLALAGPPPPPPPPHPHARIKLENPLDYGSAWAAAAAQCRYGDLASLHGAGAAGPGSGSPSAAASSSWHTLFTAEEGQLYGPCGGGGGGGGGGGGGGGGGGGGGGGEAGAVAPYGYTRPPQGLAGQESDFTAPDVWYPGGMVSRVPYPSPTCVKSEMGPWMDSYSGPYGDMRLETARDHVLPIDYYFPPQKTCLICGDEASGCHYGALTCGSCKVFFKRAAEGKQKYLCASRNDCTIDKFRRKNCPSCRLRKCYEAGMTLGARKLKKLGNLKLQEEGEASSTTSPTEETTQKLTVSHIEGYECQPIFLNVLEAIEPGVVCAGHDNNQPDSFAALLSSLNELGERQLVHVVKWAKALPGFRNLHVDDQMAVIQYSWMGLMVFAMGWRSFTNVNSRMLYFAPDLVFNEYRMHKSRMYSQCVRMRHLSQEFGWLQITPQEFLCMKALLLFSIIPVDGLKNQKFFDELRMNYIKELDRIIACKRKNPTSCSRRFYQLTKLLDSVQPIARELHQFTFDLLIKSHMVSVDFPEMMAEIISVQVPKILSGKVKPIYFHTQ
Sequence of Hepatocyte nuclear factor 4-alpha (Homo sapiens) (P41235 whole entry, looked up, the tested form may be a part): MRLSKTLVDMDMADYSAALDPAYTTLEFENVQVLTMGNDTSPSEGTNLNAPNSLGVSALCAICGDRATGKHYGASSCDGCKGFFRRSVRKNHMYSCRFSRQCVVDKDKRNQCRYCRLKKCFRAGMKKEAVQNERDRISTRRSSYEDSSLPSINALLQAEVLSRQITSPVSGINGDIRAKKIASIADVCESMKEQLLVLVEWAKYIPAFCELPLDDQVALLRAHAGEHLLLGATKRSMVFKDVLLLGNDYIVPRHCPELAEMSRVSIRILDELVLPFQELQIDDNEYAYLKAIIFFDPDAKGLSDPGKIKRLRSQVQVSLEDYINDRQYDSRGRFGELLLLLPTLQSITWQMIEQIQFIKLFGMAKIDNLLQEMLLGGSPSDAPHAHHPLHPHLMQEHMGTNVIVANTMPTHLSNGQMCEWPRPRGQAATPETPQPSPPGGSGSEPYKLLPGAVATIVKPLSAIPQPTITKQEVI

c1cc2ccc3cccc4ccc(c1)c2c34
inactive: [1] | [2] | [3] | [4] | [5] | [6] | [7] | [8] | [9] | [10] | [11] | [12] | [13] | [14] | [15] | [16]

Cc1ccccc1O
inactive: [1] | [2] | [3] | [4] | [5] | [7] | [9] | [10] | [17] | [11] | [16]

ClC1=C(Cl)[C@]2(Cl)[C@@H]3[C@H]4C[C@H]([C@@H]5O[C@H]45)[C@@H]3[C@@]1(Cl)C2(Cl)Cl
inactive: [1] | [2] | [5] | [6] | [9] | [18] | [17] | [14] | [15] | [16]
active: [3] 2.18 µM

CCC(C)c1cc([N+](=O)[O-])cc([N+](=O)[O-])c1O (stereo not given)
active: [3] 12.6 µM | [5] 807 nM
inactive: [1] | [2] | [4] | [18] | [17] | [19] | [11] | [12] | [13] | [16]

CCOP(=S)(OCC)SCSC(C)(C)C
inactive: [1] | [2] | [3] | [4] | [7] | [9] | [12] | [13] | [14] | [15] | [16]
active: [5] 19.8 µM and 13.2 µM | [11] 20.2 µM and 27.7 µM

CCC(=O)O[C@H]1CC[C@H]2[C@@H]3CCC4=CC(=O)CC[C@]4(C)[C@H]3CC[C@]12C
inactive: [1] | [2] | [9] | [10] | [17] | [11] | [12] | [13] | [14] | [15] | [16]
active: [1] 156 µM | [7] 141 µM [middle of 4 runs] | [8] 632 nM [middle of 4 runs] | [11] 3.11 µM and 25.7 µM | [16] 164 µM

O=C(O)C(F)(F)C(F)(F)C(F)(F)C(F)(F)C(F)(F)C(F)(F)C(F)(F)C(F)(F)F
inactive: [1] | [2] | [3] | [9] | [17] | [19] | [11] | [12] | [13] | [14] | [16]
active: [2] 48.2 µM and 72.7 µM | [3] 205 µM and 40 µM | [5] 27.8 µM and 71.8 µM and 36.7 µM | [19] 151 µM and 219 µM | [15] 38.9 µM and 39.4 µM
